# According to PubChem BioAssay:
# Several values for one entry are separate records, joined by “and”; a condition that tells them apart may be missing. Equal entries are not always repeated. For some of these results: Measured potencies and affinities stand elsewhere. The list shows a part of the results. Activity calls are given as the source filed them.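 Rule for the calls, unless noted: active = fitted half-maximal concentration within 10 nM to 100 µM, steepness 0.5 to 2, significant signal drop, low assay interference; inactive = the rest.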
# Key:
# [1] = target: Cell division control protein 42 homolog (Homo sapiens) (UniProt P60953); experiment: inhibition of fluorescent GTP binding to constitutively active Cdc42 – biochemical, multiplex bead flow cytometry, Bodipy-FL-GTP, dose response (AID 1333;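 active = fitted half-maximal concentration within the tested dose range, moderate curve steepness, a statistically real signal drop, and little compound fluorescence or tag-binding interference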)
# [2] = target: Cell division control protein 42 homolog (Homo sapiens) (UniProt P60953); experiment: inhibition of fluorescent GTP binding to wildtype Cdc42 – biochemical, multiplex bead flow cytometry, Bodipy-FL-GTP, dose response (AID 1334;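 active = fitted half-maximal concentration within the tested range, moderate curve steepness, significant signal drop, and little compound fluorescence or bead-linkage interference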); settings: bead-based flow cytometry, Bodipy-FL-GTP binding to GST-Cdc42; at 100 µM (top of the series) unless noted
# [3] = target: GTPase HRas (Homo sapiens) (UniProt P01112); experiment: Ras wt fluorescent GTP loading blockade – biochemical, wildtype, multiplex bead flow cytometry, dose response (AID 1335); settings: bead-based flow cytometry, Bodipy-GTP binding to GST-Ras; at 100 µM (top of the series) unless noted
# [4] = test system: Ras-related protein Rab-7a (dog), GTP binding; experiment: blockers of fluorescent GTP binding to Rab7 – biochemical, wildtype, multiplex bead flow cytometry, dose response (AID 1336; call rule not given here)
# [5] = target: Ras-related C3 botulinum toxin substrate 1 (Homo sapiens) (UniProt P63000); experiment: inhibition of wildtype Rac1 nucleotide loading – biochemical, multiplex bead flow cytometry, dose response (AID 1340;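 active = dose curve with midpoint inside tested range, moderate steepness, plateau gap beyond fit error, low compound glow and bead-link interference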); settings: GST-Rac1 beads, Bodipy-FL-GTP binding; at 100 µM (top of the series) unless noted
# [6] = target: GTPase HRas (Homo sapiens) (UniProt P01112); experiment: blockade of GTP loading onto mutant Ras – biochemical, activated mutant, multiplex bead flow cytometry, dose response (AID 1341;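 active = dose-response curve with midpoint inside the tested range, moderate steepness, significant amplitude and little compound fluorescence or bead-attachment interference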;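 note: GST-tagged constitutively activated Ras mutant immobilized on beads and multiplexed with other GTPases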)
# [7] = hit retest on RPL19A-GFP reporter strain – cell-based, S. cerevisiae, flow cytometry, cherry picks, mother/daughter gates, confirmation (AID 2270;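 active = GFP response below 50% of the DMSO control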); settings: 3 h, at 10 µM, stronger effect = lower value, 100 = same GFP as DMSO wells
# [8] = yeast TOR pathway reporter LAP4-GFP change – cell-based, cherry picks, flow cytometry, mother/daughter gates, confirmation (AID 2271;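 active = GFP response above 150% of the DMSO control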;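 note: ratio of sample to DMSO plate mean so 100% equals DMSO level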); settings: S. cerevisiae LAP4-GFP strain, 3 h, at 10 µM, stronger effect = higher value, 100 means same as DMSO control
# [9] = TOR pathway reporter MEP2-GFP, retest of hits – S. cerevisiae, flow cytometry GFP, cherry picks, confirmation (AID 2272;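 active = GFP response above 150% of the DMSO control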;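 note: ratio of well signal to plate DMSO mean so 100% equals DMSO level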); settings: S. cerevisiae MEP2-GFP strain, 3 h, at 10 µM, stronger effect = higher value
# [10] = yeast AGP1-GFP fluorescence change, single-dose – cell-based, flow cytometry, S. cerevisiae, cherry picks, confirmation (AID 2273;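 active = GFP response above 150% of the DMSO level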;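 note: median GFP channel fluorescence over the whole cell population gate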); settings: S. cerevisiae AGP1-GFP strain, 3 h, at 10 µM
# [11] = TOR pathway CIT2 reporter hit retest – S. cerevisiae, GFP fusion, cherry picks, mother/daughter gates, confirmation (AID 2274;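 active = GFP response above 150% of the DMSO level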); settings: S. cerevisiae CIT2-GFP strain, flow cytometry, 3 h, at 10 µM, stronger effect = higher value
# [12] = yeast TOR reporter LAP4-GFP level changes – cell-based, second cherry pick, flow cytometry, confirmation (AID 2621;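 active = GFP signal as percent of the solvent control above about 150%, meaning raised reporter expression, limit read from the data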;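 note: ratio of well median GFP fluorescence to plate DMSO mean so 100% = DMSO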); settings: S. cerevisiae LAP4-GFP strain, 3 h, at 10 µM, stronger effect = higher value
# [13] = TOR pathway reporter MEP2-GFP, hit retest – S. cerevisiae, flow cytometry GFP, second cherry picks, confirmation (AID 2622;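 active = GFP signal above 150% of the solvent control wells, that is a rise of more than half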;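 note: median channel GFP fluorescence of all gated yeast cells per well; ratio of median GFP to plate DMSO average so 100% = DMSO level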); settings: S. cerevisiae MEP2-GFP strain, 3 h, at 10 µM, stronger effect = higher value
# [14] = retest of hits on RPL19A-GFP strain – cell-based, S. cerevisiae, flow cytometry, second cherry pick, confirmation (AID 2623;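 active = under 65% GFP response relative to DMSO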;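 note: median GFP channel fluorescence per well over the all cells gate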); settings: 3 h, at 10 µM, stronger effect = lower value, 100% means same as DMSO wells
# [15] = yeast TOR pathway CIT2-GFP reporter modulation – flow cytometry, second cherry pick, single plex, confirmation (AID 2624;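 active = GFP response vs DMSO above about 150%, limit read from the data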;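 note: median green fluorescence per well over all gated yeast cells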); settings: S. cerevisiae CIT2-GFP strain, 3 h, at 10 µM, stronger effect = higher value, DMSO control wells read 100%
# [16] = yeast AGP1-GFP fluorescence change, single-dose confirmation – cell-based, flow cytometry, S. cerevisiae, cherry pick set 2 (AID 2643;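 active = over 150 percent of DMSO response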;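 note: median GFP channel fluorescence over all cells without mother daughter split; sample median GFP divided by mean DMSO control so 100% equals DMSO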); settings: S. cerevisiae AGP1-GFP strain, 3 h, at 10 µM, stronger effect = higher value
# [17] = green-channel fluorescence artefact in S. cerevisiae – s288c strain, artefact control for yeast TOR pathway GFP screen, dose response (AID 2757;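 active = fluorescence span over the dose series, or activity score, above about 33, limit read from the data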;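 note: thousands of bead-calibrated equivalent soluble fluorophore molecules from median cell fluorescence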); settings: 520 nm autofluorescence, flow cytometry, 3 h, at 33 µM, stronger effect = higher value, zero means same as solvent-only cells
# [18] = measured here: daughter cell gate
# [19] = measured here: mother cell gate
# [20] = measured here: daughter cell gate response
# [21] = measured here: mother cell gate response
# GTPase HRas (Homo sapiens), sequence (P01112 whole entry, looked up): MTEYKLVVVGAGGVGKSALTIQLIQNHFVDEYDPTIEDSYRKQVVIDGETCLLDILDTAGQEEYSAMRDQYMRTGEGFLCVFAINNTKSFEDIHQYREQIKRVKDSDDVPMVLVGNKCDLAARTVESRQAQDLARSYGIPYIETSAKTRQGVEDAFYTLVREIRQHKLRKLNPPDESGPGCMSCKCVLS
# Cell division control protein 42 homolog (Homo sapiens), sequence (P60953 whole entry, looked up): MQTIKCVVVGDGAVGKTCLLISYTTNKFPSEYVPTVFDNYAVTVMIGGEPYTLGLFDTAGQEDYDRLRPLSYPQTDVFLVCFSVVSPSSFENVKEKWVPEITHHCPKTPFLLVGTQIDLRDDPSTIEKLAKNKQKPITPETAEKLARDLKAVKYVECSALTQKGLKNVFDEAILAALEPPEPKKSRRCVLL
smiles,measurement,setting,value
O=C(C#Cc1ccccc1)c1cccc([N+](=O)[O-])c1,outcome,[1],inactive
same,"fluorescence, percent of control (lower = inhibition)",[2],50.9% and 49.2%
same,"GTP binding, percent of control",[3],170% and 92.3%
same,outcome,[4],inactive
same,"GTP binding signal, raw median fluorescence (lower = inhibition) (MCF (arbitrary fluorescence units))",[5],92.8
same,outcome,[6],inactive
same,GFP response vs DMSO,[7],92.5% (inactive)
same,GFP response vs DMSO,[7]; [18],95.9%
same,GFP response vs DMSO,[7]; [19],85.9%
same,GFP response relative to DMSO,[8],182% (active)
same,GFP response relative to DMSO,[8]; [20],166%
same,GFP response relative to DMSO,[8]; [21],183%
same,GFP response vs DMSO,[9],121% (inactive)
same,"GFP response, % of DMSO",[10],112% (inactive)
same,"GFP response, % of DMSO",[11],105% (inactive)
same,"GFP response, % of DMSO",[11]; [18],110%
same,"GFP response, % of DMSO",[11]; [19],97.3%
O=C1c2oc3ccc(Br)cc3c(=O)c2C(c2cccc(F)c2)N1CCO (stereo unspecified),outcome,[1],inactive
same,"fluorescence, percent of control (lower = inhibition)",[2],36.4%
same,"GTP binding, percent of control",[3],81.2%
same,outcome,[4],inactive
same,"GTP binding signal, raw median fluorescence (lower = inhibition) (MCF (arbitrary fluorescence units))",[5],276
same,outcome,[6],inactive
Oc1ccc2ccccc2c1/C=N/Nc1nnc(-c2ncc[nH]2)c2ccccc12,outcome,[1],inactive
same,"fluorescence, percent of control (lower = inhibition)",[2],44%
same,"GTP binding, percent of control",[3],59.7%
same,outcome,[4],inactive
same,"GTP binding signal, raw median fluorescence (lower = inhibition) (MCF (arbitrary fluorescence units))",[5],138
same,outcome,[6],inactive
same,GFP response vs DMSO,[7],108% (inactive)
same,GFP response vs DMSO,[7]; [18],91.9%
same,GFP response vs DMSO,[7]; [19],108%
same,GFP response relative to DMSO,[8],123% (inactive)
same,GFP response relative to DMSO,[8]; [20],119%
same,GFP response relative to DMSO,[8]; [21],128%
same,GFP response vs DMSO,[9],137% (inactive)
same,"GFP response, % of DMSO",[10],95.9% (inactive)
same,"GFP response, % of DMSO",[11],162% (active)
same,"GFP response, % of DMSO",[11]; [18],114%
same,"GFP response, % of DMSO",[11]; [19],205%
NC(N)=NS(=O)(=O)c1ccc(NC(=S)NC(=O)c2ccc3c(c2)OCO3)cc1,outcome,[1],inactive
same,"fluorescence, percent of control (lower = inhibition)",[2],44.3%
same,"GTP binding, percent of control",[3],97.7%
same,outcome,[4],inactive
same,outcome,[6],inactive
N=c1c(C(=O)NCc2ccco2)cc2c(=O)n3ccccc3nc2n1CCc1ccccc1,outcome,[1],inactive
same,"fluorescence, percent of control (lower = inhibition)",[2],28.7%
same,"GTP binding, percent of control",[3],40.3%
same,outcome,[4],inactive
same,"GTP binding signal, raw median fluorescence (lower = inhibition) (MCF (arbitrary fluorescence units))",[5],96.5
same,outcome,[6],inactive
same,GFP response vs DMSO,[7],96.8% (inactive)
same,GFP response vs DMSO,[7]; [18],96.4%
same,GFP response vs DMSO,[7]; [19],95.8%
same,GFP response relative to DMSO,[8],99.2% (inactive)
same,GFP response relative to DMSO,[8]; [20],99.2%
same,GFP response relative to DMSO,[8]; [21],90.8%
same,GFP response vs DMSO,[9],100% (inactive)
same,"GFP response, % of DMSO",[10],97% (inactive)
same,"GFP response, % of DMSO",[11],96.9% (inactive)
same,"GFP response, % of DMSO",[11]; [18],95.4%
same,"GFP response, % of DMSO",[11]; [19],91.4%
COc1ccc(/C=C/C(=O)c2cc(Br)ccc(=O)c2O)cc1,outcome,[1],inactive
same,"fluorescence, percent of control (lower = inhibition)",[2],28.6%
same,"GTP binding, percent of control",[3],73%
same,outcome,[4],inactive
same,"GTP binding signal, raw median fluorescence (lower = inhibition) (MCF (arbitrary fluorescence units))",[5],226
same,outcome,[6],inactive
same,GFP response vs DMSO,[12],169% (active)
same,GFP response vs DMSO,[13],185% (active)
same,GFP response vs DMSO,[14],77.3% (inactive)
same,GFP response vs DMSO,[15],191% (active)
same,percent response vs DMSO,[16],80% (inactive)
same,fluorescence change (kMESF span),[17],68.2 (active)
CC(C)(C)C(=O)/C=c1\s/c(=C\c2ccc(-c3ccc([N+](=O)[O-])cc3)o2)c(=O)n1CC(=O)NC(N)=O,outcome,[1],inactive
same,"fluorescence, percent of control (lower = inhibition)",[2],99.6%
same,"GTP binding, percent of control",[3],141%
same,outcome,[4],inactive
same,"GTP binding signal, raw median fluorescence (lower = inhibition) (MCF (arbitrary fluorescence units))",[5],256
same,outcome,[6],inactive
same,GFP response vs DMSO,[7],101% (inactive)
same,GFP response vs DMSO,[7]; [18],101%
same,GFP response vs DMSO,[7]; [19],101%
same,GFP response relative to DMSO,[8],102% (inactive)
same,GFP response relative to DMSO,[8]; [20],99.7%
same,GFP response relative to DMSO,[8]; [21],103%
same,GFP response vs DMSO,[9],112% (inactive)
same,"GFP response, % of DMSO",[10],101% (inactive)
same,"GFP response, % of DMSO",[11],99.7% (inactive)
same,"GFP response, % of DMSO",[11]; [18],100%
same,"GFP response, % of DMSO",[11]; [19],98.7%
